This is a sample that favours compounds with a hit; in the whole collection about 2% have one here.
TDP-43 yeast inh: TDP-43 toxicity inhibition in yeast. TDP-43 expressing yeast growth rescue, BacTiter-Glo, 24 h. 1.8% of 410,000 active. AID 652104. Potency, µM (doses to about 46.1 µM), for the others: top-dose growth rescue (activation), hits mostly activators; also: % of control where 0% means no effect; nearly all actives have a fitted effect of over 50% in size
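Galactose-induced TDP-43 yeast, OD600=0.02, compound pinned; 24 hr, 30 deg C; BacTiter-Glo luminescence for growth. Inhibitors of TDP-43 toxicity read as activators.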
S-ASM inh: inhibitors of human secretory acid sphingomyelinase; 0.006% of 340,000 active; placental ASM, HMU-PC fluorogenic substrate, 60 min; Potency, µM (series often up to 57.5 µM), for inactives: top-dose activity change, negative = inhibition, actives largely listed as inhibitors; P17405
Target sequence (P17405 47-631 limits assumed): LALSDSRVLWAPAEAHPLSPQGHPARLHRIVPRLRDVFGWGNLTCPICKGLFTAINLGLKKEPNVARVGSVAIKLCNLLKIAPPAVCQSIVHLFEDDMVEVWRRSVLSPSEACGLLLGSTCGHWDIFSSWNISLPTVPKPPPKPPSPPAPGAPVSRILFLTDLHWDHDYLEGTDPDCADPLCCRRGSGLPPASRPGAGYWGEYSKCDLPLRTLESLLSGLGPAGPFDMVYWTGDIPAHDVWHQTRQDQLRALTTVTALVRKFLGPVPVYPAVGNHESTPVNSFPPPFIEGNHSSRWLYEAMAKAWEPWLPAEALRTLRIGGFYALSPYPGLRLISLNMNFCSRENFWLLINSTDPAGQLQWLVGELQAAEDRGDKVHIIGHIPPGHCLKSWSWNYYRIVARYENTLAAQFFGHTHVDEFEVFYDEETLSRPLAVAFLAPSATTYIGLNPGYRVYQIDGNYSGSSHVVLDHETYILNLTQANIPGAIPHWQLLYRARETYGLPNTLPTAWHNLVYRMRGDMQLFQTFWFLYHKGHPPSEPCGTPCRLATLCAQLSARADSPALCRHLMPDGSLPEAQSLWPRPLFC
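Fluorescence read-out (Ex 386 nm, Em 447 nm) after stopping the reaction at pH 10. Enzyme: ASM from human placenta; substrate HMU-PC0, 9 uM final; 60 min, 37 °C. Compound preincubation 10 min, ambient temperature.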
Abeta rescue: compounds reversing amyloid beta toxicity in yeast; 0.063% of 410,000 active; yeast expressing A-beta42, growth rescue, OD600, 48 h; response scale: 0% DMSO, 100% iron-clioquinol control; Potency, µM (doses to about 46.1 µM), actives largely listed as activators; also: nearly all actives have a fitted effect of over 55% in size
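Yeast A-beta toxicity model in growth medium with pinned compounds, 48 h at 30 C; growth read as absorbance at 600 nm. Normalized to FeCl3/clioquinol equimolar mix (positive) and DMSO (negative).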
aSyn rescue: rescues yeast growth from alpha-synuclein toxicity; 0.14% of 370,000 active; Potency, µM (titrated, usually from 46.1 µM), without a hit: at the highest dose growth rescue (activation), usual class: activators; Yeast expressing alpha-synuclein, growth rescue, BacTiter-Glo, 24 h; also: % of control where 0% means no effect; nearly all actives have a fitted effect of over 65% in size
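Readout is rescue of growth in alpha-synuclein-expressing yeast, so inhibitors of toxicity appear as activators. Growth after 24 hr at 30 deg C in galactose medium is quantified by luminescence.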
Rango-impB inh: inhibitors of Rango-importin beta complex formation; Q14974; Rango CFP/YFP FRET sensor + importin beta, 45 min; Potency, µM (titrated, usually from 92.2 µM), for inactives: at the top dose inhibition of complex formation; 0.031% of 340,000 active; AID 540263; calls by dose curve;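 also: 0% = DMSO wells and 100% = buffer wells lacking importin beta; nearly all actives have a fitted effect of over 15% in size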
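FRET biosensor (snurportin 1 IBB flanked by EYFP and cerulean), 50 nM, with compound 5 min, then 0.125 microM importin beta in PBS, 1 mM DTT, 0.02% Tween-20, 0.1% BSA. CFP/YFP ratio read after 45 min at room temperature; pre-read flags interference.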
Rango dissoc inh: inhibitors of RanGTP-induced Rango-importin beta complex dissociation; O95149+P62826; Biochemical FRET Rango-importin beta, RanGTP-induced dissociation; Potency, µM (top dose mostly 46.1 µM), inactives show at the highest dose activity change, negative = inhibition; 0.071% of 340,000 active; calls by dose curve; also: % of control where 0% means no effect; nearly all actives have a fitted effect of over 45% in size
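Two FRET readings bracket the reaction: one 5 min after compound meets Rango–importin beta, another 45 min after RanGTP-RCC1 (0.6 uM Ran, 0.2 uM RCC1, 2 mM GTP) is added. Only the second defines inhibition.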
* hit, by the source's call; i = inactive; ? = inconclusive; / = no result given; [ ] = dose if it differs, or a comment. Unless noted, calls follow the shape of the dose curve; as a rule, active = well fitted curve in the direction sought with a large enough effect; inconclusive = small, poorly fitted or top-dose-only effect, or another doubt; inactive = no such curve, though single readings can be large; an effect the other way counts as inactive or inconclusive. Potency is read from the fitted curve at half-maximal effect.

SMILES	TDP-43 yeast inh	S-ASM inh	Abeta rescue	aSyn rescue	Rango-impB inh	Rango dissoc inh
Cc1ccc(S(=O)(=O)N2CCN(c3nc(-n4c(=O)[nH]c5ccccc54)nc4ccccc34)CC2)cc1	/	/	/	0%	/	/
CC(NC(=S)Nc1cccc(C(F)(F)F)c1)C(C)(C)C (stereo not given)	19%	-4%	13µM*	-34%	1%	3%
Nc1nn(-c2ccccc2)c(N)c1N=Nc1ccc2c(c1)OCO2	18µM*	-13%	i	-15%	1%	-14%
O=C(CSc1nnnn1C1CCCCC1)Nc1nc2c(s1)CCCC2	13µM*	-8%	i	?	1%	3%
Cc1c(C(=O)NCc2ccccc2Cl)sc2nc3n(c(=O)c12)CCCC3	?	/	i	/	/	/
Fc1ccc(-c2ccnc3nc(N4CCOCC4)nn23)cc1	24%	178%	i	-2%	-5%	-7%
CCOC(=O)c1sc(N)c(C(=O)Nc2ccccc2)c1C	13µM*	-4%	i	-7%	1%	-21%
Brc1ccc(-c2cc3c(N4CCN(c5ccccc5)CC4)nccn3n2)cc1	-11%	/	i	/	/	/
O=C(Cc1ccc(OCCC2CCCCC2)cc1)NO	/	/	/	5.6µM*	/	/
COc1ccc(-n2nnnc2-c2cccc(OC)c2)cc1	13µM*	2%	i	2%	1%	-5%
O=S(=O)(NCc1ccccc1)c1ccc(Br)s1	11µM*	-4%	i	10%	0%	14%
CCCCN(CC)C(=O)CSc1c2c(nc3ccc(Cl)cc13)CCCC2	22µM*	/	i	/	/	/
Cc1ccc(S(=O)(=O)NCCC(=O)Oc2ccc3ccc(=O)oc3c2)cc1	-1%	i	i	-1%	?	12µM*
COc1ccc(-c2nc(C)c(CCNC(=O)c3cccs3)s2)cc1OC	22µM*	/	i	-15%	/	/
O=S(=O)(/C=C/c1ccccc1)NCc1ccccc1Cl	11µM*	1%	i	12%	1%	6%
CCOCCc1nnc(NC(=O)C(=O)c2cc(C)n(-c3ccc(C)c(C)c3)c2C)s1	?	/	i	/	/	/
COc1ccc(-c2ccc(-c3noc(C(C)C)n3)c(OC)n2)cc1	-2%	5%	i	-14%	?	0.0082µM*
CCN(C(=O)Cn1nnc2sc3c(c2c1=O)CCC(C(C)(C)C)C3)c1cccc(C)c1 (stereo not given)	11%	/	i	/	/	/
COC(=O)c1ccc(NC(=O)CSc2nc(C)cc(C)c2C(=O)Nc2ccccc2)cc1	24%	/	i	/	/	/
COc1ccccc1NC(=O)Cn1c(=O)c(CNc2ccc(C)cc2)cc2cc3c(cc21)OCCO3	4%	/	i	7%	/	/
Oc1c(C(Nc2nc3ccccc3s2)c2ccco2)ccc2cccnc12 (stereo not given)	20µM*	-5%	i	-14%	?	?
CCOc1ccc(C(=O)CCC(=O)O)cc1	-16%	5%	i	4%	-1%	9%
CSc1ccccc1NC(=O)CCn1c(=O)sc2ccccc21	16µM*	5%	i	4%	-3%	-1%
CCCCc1ccc(NC(=O)CC(C)=O)cc1	6%	0%	i	9%	-2%	-1%
COC(=O)c1ccc2nc(-c3ccccc3)c(Cc3ccsc3)n2c1	19%	/	i	-9%	/	/
SMILES	TDP-43 yeast inh	S-ASM inh	Abeta rescue	aSyn rescue	Rango-impB inh	Rango dissoc inh
CN(C)c1ccc(/C=C/c2ccnc3ccccc23)c(N)c1	/	/	/	-5%	/	/
Cc1ccc(C(=O)N2CCc3cc(CNS(=O)(=O)c4cccs4)ccc32)cc1	7%	/	i	/	/	/
Cc1cccc(N(C)C(=O)c2cc3c(=O)oc4ccc(C)cc4c3s2)c1	1%	/	i	/	/	/
O=C(NCCc1csc(-c2cccnc2)n1)c1c(F)cccc1F	1%	-5%	i	-1%	-4%	25%
CCCC(=O)OCc1cnc(C)c2oc(=O)c(C(=O)Nc3ccccc3)cc12	22%	/	i	-6%	/	/
O=C(CC1N=C2c3ccccc3N=C(SCC(=O)Nc3ccc(F)cc3)N2C1=O)NCc1cccs1 (stereo not given)	13%	/	i	/	/	/
O=C(c1ccccc1)c1ccc(N2CCN(C(=O)c3ccc(F)cc3F)CC2)c(F)c1	22µM*	/	i	6%	/	/
O=C(Nc1ccc(Br)cc1)C1CCCN1S(=O)(=O)c1ccc(F)cc1 (stereo not given)	22µM*	/	i	/	/	/
COc1ccc(N=Nc2c(C)n[nH]c2C)cc1	25%	-8%	i	6%	3%	0%
CC(=O)N1CC(c2ccccc2)C(c2ccc(Cl)cc2)=N1 (stereo not given)	11µM*	1%	i	11%	-3%	-9%
CCc1ccccc1NC(=O)CSc1nnc(-c2ccc(OC)cc2)s1	14%	/	i	/	/	/
COc1ccc(NC(=O)CSc2nnc(-c3cccs3)o2)cc1	12%	/	i	/	/	/
CC1(OC(=O)C2CCCC2)C(=O)C=C2C=C(c3ccsc3)N(CC3CC3)C=C2C1=O (stereo not given)	20%	34%	i	1%	?	-6%
CC(C)(C)C1CCc2nc(NC(=O)Cc3cn4ccsc4n3)sc2C1 (stereo not given)	16µM*	-2%	i	9%	2%	-7%
Cc1cc(-c2ccc(C)c(S(=O)(=O)NCc3cccc(Br)c3)c2)on1	35µM*	-30%	i	2%	0%	5%
COc1ccc(/C=C2\CCOC2=O)cc1	-19%	1%	i	2%	-2%	-16%
CN(C)c1ccc(C=Nc2cnc3ccccc3c2)cc1	/	/	/	-2%	/	/
Cc1cccc(-c2nnnn2-c2cccc(C)c2)c1	?	-4%	i	0%	0%	7%
CC(OC(=O)Cc1cccc(C(F)(F)F)c1)C(=O)Nc1ccc(Cl)cn1 (stereo not given)	?	-2%	5µM*	2%	3%	2%
Clc1ccccc1CSc1nnc(-c2ccncc2)o1	10µM*	-1%	i	7%	-1%	30%
CCOc1ccc(NC(=O)CC2C(=O)N(c3ccccc3)C(=O)N2C2CCCCC2)cc1 (stereo not given)	2%	/	i	/	/	/
Cc1ccc(C)c(Cn2c(=O)n(Cc3ccccc3)c(=O)c3c2c2cc(C)ccc2n3C)c1	11%	/	i	/	/	/
Cc1cccc(NC(=O)c2c(C)cc(C)nc2SCC(=O)Nc2c(C)cc(C)cc2C)c1	27%	/	i	/	/	/
CC1(C(=O)Nc2cnc3ccccc3c2)CCN1C(=O)CC(c1ccccc1)c1ccccc1 (stereo not given)	18µM*	/	i	1%	/	/
COc1cccc(CSc2nnc(CSc3nc4nc(C)cc(C)n4n3)s2)c1	20µM*	-2%	i	2%	0%	-5%
